PubChem BioAssay AID1159580 (chemical genetic matrix, 2015)
Among all 5,500 compounds or so, about 2,000 (36%) were called active. Another 18% or so got no clear call; they are omitted. No stated cut-off is given here; in the data, active means normalized growth mostly below about 0.91 (no sharp cut-off); inconclusive means no clear call, values can overlap the other calls; inactive means mostly above about 0.92. The list shows a part of the results.

Experiment: chemical genetic growth profiling, strain panel (AID 1159580);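 further: tested at 20 µM; growth read once vehicle control cultures reached saturation at 30 °C; 1 = growth at the plate median or of vehicle wells; lower values mean less growth of the strain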
Conditions: growth OD
[1] = S. cerevisiae deletion strains, locus YAL013W, strain DEP1, active compounds read low
[2] = S. cerevisiae deletion strains, locus YBR229C, strain ROT2, active compounds read low
[3] = S. cerevisiae deletion strains, locus YCL061C, strain MRC1, active compounds read low
[4] = S. cerevisiae deletion strains, locus YDL101C, strain DUN1, active compounds read low
[5] = S. cerevisiae deletion strains, locus YDR150W, strain NUM1, active compounds read low
[6] = S. cerevisiae deletion strains, locus YEL061C, strain CIN8, active compounds read low
[7] = S. cerevisiae deletion strains, locus YGR078C, strain PAC10, active compounds read low
[8] = S. cerevisiae deletion strains, locus YGR229C, strain SMI1, active compounds read low
[9] = S. cerevisiae deletion strains, locus YHR030C, strain SLT2, active compounds read low
[10] = S. cerevisiae deletion strains, locus YHR087W, strain rtc3, active compounds read low
[11] = S. cerevisiae deletion strains, locus YJR043C, strain POL32, active compounds read low
[12] = S. cerevisiae deletion strains, locus YJR075W, strain HOC1, active compounds read low
[13] = S. cerevisiae deletion strains, locus YKL190W, strain CNB1, active compounds read low
[14] = S. cerevisiae deletion strains, locus YLR039C, strain RIC1, active compounds read low
[15] = S. cerevisiae deletion strains, locus YLR058C, strain SHM2 (second series), active compounds read low
[16] = S. cerevisiae deletion strains, locus YLR085C, strain ARP6, active compounds read low
[17] = S. cerevisiae deletion strains, locus YLR262C, strain YPT6, active compounds read low
[18] = S. cerevisiae deletion strains, locus YML094W, strain GIM5, active compounds read low
[19] = S. cerevisiae deletion strains, locus YMR219W, strain ESC1, active compounds read low
[20] = S. cerevisiae deletion strains, locus YMR263W, strain SAP30, active compounds read low
[21] = S. cerevisiae deletion strains, locus YNL128W, strain TEP1, active compounds read low
[22] = S. cerevisiae deletion strains, locus YNL153C, strain GIM3, active compounds read low
[23] = S. cerevisiae deletion strains, locus YNL298W, strain CLA4 (second series), active compounds read low
[24] = S. cerevisiae deletion strains, locus YNL322C, strain KRE1, active compounds read low
[25] = S. cerevisiae deletion strains, locus YNR030W, strain Alg12, active compounds read low
[26] = S. cerevisiae deletion strains, locus YPL055C, strain LGE1, active compounds read low
[27] = S. cerevisiae deletion strains, locus YPL241C, strain CIN2, active compounds read low
[28] = S. cerevisiae deletion strains, locus YPR135W, strain CTF4, active compounds read low

Measured: normalized growth

c1ccc(-c2csc(-c3ccncc3)n2)cc1
active: [1] 0.916 | [9] 0.22 | [13] 0.894 | [14] 0.371 | [16] 0.535 | [17] 0.384 | [18] 0.814 | [23] 0.829 | S. cerevisiae deletion strains, locus YOL006C, strain TOP1, active compounds read low 0.379 | [27] 0.8 | [28] 0.515
inactive: [2] 0.979 | [3] 0.944 | [4] 0.967 | [5] 0.934 | [6] 0.914 | [7] 0.974 | [8] 0.958 | [10] 0.981 | S. cerevisiae deletion strains, locus YJL187C, strain SWE1, active compounds read low 1.03 | [11] 0.974 | [12] 0.987 | [15] 0.972 | [19] 0.971 | [20] 0.946 | S. cerevisiae deletion strains, locus YMR307W, strain GAS1, active compounds read low 0.737 | [21] 0.937 | [22] 0.964 | [24] 0.989 | [25] 0.901 | [26] 0.832

OC(c1ccccc1)(c1ccccc1)c1ccncc1
inactive: [1] 1.05 | [2] 1 | [4] 1 | [5] 1.01 | [6] 0.991 | [7] 1.02 | [8] 0.997 | [9] 1.03 | [10] 1.02 | [11] 1.01 | [12] 0.984 | [13] 0.996 | [14] 1.03 | [15] 0.996 | [16] 1.19 | [17] 0.997 | [18] 1.04 | [19] 0.999 | [20] 1.03 | [21] 0.999 | [22] 1.02 | [23] 1.01 | [24] 1 | [25] 1.03 | [26] 1.09 | [27] 1.1 | [28] 1.14 | S. cerevisiae strains, strain wild type, active compounds read low 1.01

c1ccc(-c2nc(-c3cccs3)cs2)cc1
inactive: [4] 0.988 | [5] 0.939 | [11] 0.973 | [20] 0.931 | [22] 0.983
active: [1] 0.916 | [2] 0.877 | [3] 0.895 | [6] 0.838 | [7] 0.88 | [9] 0.166 | [10] 0.744 | [12] 0.707 | [14] 0.273 | [15] 0.859 | [16] 0.408 | [17] 0.274 | [18] 0.866 | [19] 0.919 | [23] 0.714 | [24] 0.914 | [25] 0.693 | [26] 0.768 | [27] 0.813 | [28] 0.341
